Assay results taken from PubChem BioAssay AID651899 (Broad Institute, 2012).
Measured potencies and affinities stand elsewhere. The source made the active and inactive calls. The rule behind the calls is not given here.

assay: HEK293 cell viability loss – plate reader, cherry-pick, cytotoxicity control, dose response (AID 651899); conditions: series mostly up to 26 µM;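 note: cells exposed to compound for 48 hours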

Row | Structure (SMILES) | outcome
1 | O=C(Nc1nccs1)[C@H]1[C@H](CO)[C@H]2Cn3c(ccc(-c4cccnc4)c3=O)[C@H]2N1CC1CCCC1 | inactive
2 | COCCN1C(=O)c2ccc(C(=O)Nc3cccnc3)cc2C1=O | inactive
3 | COc1cc(-c2n[nH]c(=S)n2-c2cccc(C(F)(F)F)c2)cc(OC)c1OC | inactive
4 | CCN(CC)c1ccc2cc(C(=O)c3cccs3)c(=O)oc2c1 | inactive
5 | CO[C@H]1CN(C)C(=O)c2ccc(NC(C)=O)cc2OC[C@@H](C)N(C(=O)C2CCCCC2)C[C@H]1C | inactive
6 | O=C(Nc1ccc(F)cc1)NC1CCN(Cc2nnnn2Cc2ccco2)CC1 | inactive
7 | Cc1c(OC(C)C(=O)NCC2CCC(C(=O)O)CC2)ccc2c1oc(=O)c1ccccc12 (stereo unspecified) | inactive
8 | O=C(Nc1cccnc1)c1ccc(Oc2ccccc2)cc1 | inactive
9 | COc1cccc(CNC(=O)c2ccc(NC(=O)C3=CSCCO3)cc2)c1 | inactive
10 | CC(C)(C)[S@](=O)N1Cc2cc(C(=O)NCc3ccccc3F)nc(-c3cccc(-c4cccnc4)c3)c2[C@@H]1CCO | inactive
11 | Cc1cc(/C=C(/C#N)C(=O)Nc2ccccc2)c(C)n1-c1cccnc1 | inactive
12 | Cn1nnc2cc(C(=O)Nc3cccnc3)ccc21 | inactive
13 | CCCN1CCN(C(=O)C2CCN(c3nnc(C)c4c(C)n(-c5ccc(C)cc5)nc34)CC2)CC1 | inactive
14 | COC(=O)c1c(C(=O)OC)c(-c2cccc(F)c2)n2c1CS(=O)C2 (stereo unspecified) | inactive
15 | COc1cc(C(=O)Nc2cccnc2)cc(OC)c1OC | inactive
16 | COc1ccc(NC2CCCN(C(=O)c3ccc(C(C)=O)s3)C2)cc1 (stereo unspecified) | inactive
17 | Cc1c(C(N)=O)sc(N)c1C(=O)OC(C)C | inactive
18 | O=C(Nc1ccc2snnc2c1)N1CCN(c2ccccc2)CC1 | inactive

Row | Structure (SMILES) | outcome
19 | COC(=O)C[C@@H]1C[C@@H]2c3cc(NC(=O)c4cccnc4)ccc3O[C@@H]2[C@@H](CO)O1 | inactive
20 | O=C(Nc1ncc2c(n1)CC(c1ccco1)CC2=O)c1ccccc1 (stereo unspecified) | inactive
21 | Cc1nc2sc(C(c3ccc(Cl)cc3)N3CCN(c4ccccc4F)CC3)c(O)n2n1 (stereo unspecified) | inactive
22 | COC(=O)C1C(=O)C=C(Nc2ccc(F)cc2)CC1c1ccc(OC)cc1 (stereo unspecified) | inactive
23 | Cc1cccc(-c2ccc3c(c2)C2CC3CCN2)c1 (stereo unspecified) | inactive
24 | CCC(=O)N1CC[C@@H]2[C@H]1c1cc(-c3cccc(F)c3)ccc1N(C)[C@H]2CO | inactive
25 | Cc1cc(C)n(-c2ccc(C(=O)Nc3ccc4c(c3)OCO4)cc2)n1 | inactive
26 | CC1CN(C(=O)Nc2ccc3snnc3c2)c2ccccc21 (stereo unspecified) | inactive
27 | Cc1nc2nc(SCC(=O)NCCCN3CCOCC3)nn2c(C)c1Cc1ccccc1 | inactive
28 | O=C(C[C@@H]1C[C@@H]2c3cc(NC(=O)c4cccnc4)ccc3O[C@@H]2[C@@H](CO)O1)NCc1cccc(F)c1 | inactive
29 | CC1(C(=O)NCc2ccc(F)c(F)c2)Cc2c(-c3cccc(C(N)=O)c3)ccnc2O1 (stereo unspecified) | inactive
30 | O=C(CSc1nc2c(c(=O)n1-c1ccccc1)SCC2)N1CCN(c2ccccc2)CC1 | inactive
31 | C/C=C/c1ccc2c(c1)O[C@@H](CN(C)C(=O)c1ccc3c(c1)OCO3)[C@@H](C)CN([C@@H](C)CO)S2(=O)=O | inactive
32 | COc1ccc(NC(=O)c2ccc(-n3cncn3)c([N+](=O)[O-])c2)cc1OC | inactive
33 | O=C(Nc1ccc2c(c1)[C@H]1C[C@@H](CC(=O)N3CCc4ccccc4C3)O[C@H](CO)[C@H]1O2)c1cccnc1 | inactive
34 | CCOc1ccc(C(=O)Nc2cc3c(cc2N2CCCC2)n(CC)c(=O)n3CC)cc1OCC | inactive
35 | CC(Oc1ccc2ccc(=O)oc2c1)C(=O)N1CCOCC1 (stereo unspecified) | inactive
36 | COc1ccc(NC(=O)c2ccc(S(=O)(=O)N(C)C)cc2)cc1OC | inactive
